Pin1 inh: inhibitors of human Pin1 | Q13526 | AID 504891 | Pin1 FP peptide displacement, HiFluor488, 10 min | 0.009% of 390,000 active | Potency, µM (highest dose often 115 µM), for inactives: at the highest dose activity, negative = inhibition, actives largely listed as inhibitors; active = well fitted inhibition curve with a large enough effect in the polarisation, with a control signal flat, not every such curve was filed as active; inconclusive = small, poorly fitted or top-dose-only effect, or effect the other way, or a change in a side signal; inactive = no such curve, though single readings can be large or run the other way; the % refers to the polarisation; also: potency is read from the fitted curve at half-maximal effect; % is scaled to controls: 0 for no effect and ±100 for the full control effect
gsp ag: activates gsp, the McCune-Albright syndrome mutation; gsp mutant cells, cAMP HTRF, 30 min; Potency, µM (top dose mostly 76.9 µM), without a hit: at the highest dose activation (cAMP increase), hits mostly activators; 0.13% of 340,000 active; AID 624287; active = well fitted activation curve with a large enough effect; inconclusive = small, poorly fitted or top-dose-only effect, or another doubt; inactive = no such curve, though single readings can be large or run the other way; cell line not stated here;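 also: phosphodiesterase inhibitor Ro 20-1724 added with compounds to block cAMP breakdown; potency is read from the fitted curve at half-maximal effect; nearly all actives have a fitted effect of over 60% in size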
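Cells in DMEM/10% FBS with G418 were pretreated with compounds in DMSO plus […] (300 uM stock) for 30 min at 37C. cAMP was measured by HTRF (cAMP-d2 plus anti-cAMP antibody-K) after 30 min at room temperature.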
TSHR antagonist: human thyrotropin receptor antagonism. TSHR-expressing cells, TSH-stimulated cAMP HTRF, 2 h; hits give low values. activity change, negative = inhibition, % at 11.5 µM. 0.2% of 330,000 active. AID 504810;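 active = activity change below a set negative limit, meaning inhibition stronger than a set level, cut at about -70% in these data; inconclusive = activity change between two set negative limits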; also: % is scaled to controls: 0 for no effect and ±100 for the full control effect
Target sequence (P16473 whole entry, looked up): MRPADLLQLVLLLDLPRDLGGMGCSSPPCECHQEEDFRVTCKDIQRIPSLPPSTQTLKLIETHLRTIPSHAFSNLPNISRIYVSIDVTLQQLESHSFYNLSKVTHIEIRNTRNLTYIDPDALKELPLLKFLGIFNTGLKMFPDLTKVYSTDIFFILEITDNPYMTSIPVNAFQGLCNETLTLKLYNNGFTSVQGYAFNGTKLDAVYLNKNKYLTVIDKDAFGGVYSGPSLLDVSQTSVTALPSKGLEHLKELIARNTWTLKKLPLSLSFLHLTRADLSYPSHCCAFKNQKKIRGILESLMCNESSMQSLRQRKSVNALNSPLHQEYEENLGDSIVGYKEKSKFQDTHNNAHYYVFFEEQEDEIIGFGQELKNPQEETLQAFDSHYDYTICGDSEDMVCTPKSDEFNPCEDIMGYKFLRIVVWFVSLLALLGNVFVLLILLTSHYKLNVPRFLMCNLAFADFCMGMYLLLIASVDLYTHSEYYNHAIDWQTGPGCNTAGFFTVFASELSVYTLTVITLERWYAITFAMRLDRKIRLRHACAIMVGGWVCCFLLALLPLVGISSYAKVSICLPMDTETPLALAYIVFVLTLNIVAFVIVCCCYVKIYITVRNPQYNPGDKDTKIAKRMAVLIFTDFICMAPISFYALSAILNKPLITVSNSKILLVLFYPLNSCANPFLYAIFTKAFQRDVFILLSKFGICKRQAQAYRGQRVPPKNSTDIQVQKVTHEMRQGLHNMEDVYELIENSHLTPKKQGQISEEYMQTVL
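Inhibition of cAMP made by TSHR-expressing cells under TSH stimulation (4nM final, EC80; 2 h, 37 deg C) is quantified with a one-step lysis HTRF kit, anti-cAMP cryptate versus cAMP-d2.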
gsp antagonist: gsp mutant antagonism; gsp-mutant cells, cAMP HTRF, 30 min; 0.4% of 340,000 active; Potency, µM (top dose mostly 76.9 µM), without a hit: at the top dose activity change, negative = inhibition, usual class: inhibitors; AID 624288; calls by dose curve; cell line not stated here;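 also: intracellular cAMP measured with PDE inhibitor Ro 20-1724 present during compound exposure; potency is read from the fitted curve at half-maximal effect; % is scaled to controls: 0 for no effect and ±100 for the full control effect; nearly all actives have a fitted effect of over 65% in size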
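HTRF cAMP read-out (cAMP-d2 plus anti-cAMP antibody-K in lysis buffer, 30 min RT). Before lysis, cells are exposed to compounds with […] for 30 min at 37C in DPBS containing Ca/Mg, BSA and Tween 20.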
TCR activator: T cell receptor activation; AID 504894; Potency, µM (doses to about 9.22 µM), without a hit: at the highest dose activation of IL-2 secretion, hits mostly activators; primary human leukocytes, anti-CD3, IL-2 HTRF, 48 h; 330,000 tested, under 10 active; active = well fitted activation curve with a large enough effect; inconclusive = small, poorly fitted or top-dose-only effect, or another doubt; inactive = no such curve, though single readings can be large or run the other way; also: % of control where 0% means no effect
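IL-2 release read by HTRF sandwich (Eu cryptate donor, d2 acceptor, 665 nm emission) after 48 hr exposure of primary human leukocytes to compound together with anti-CD3 beads in the absence of co-stimulatory signals.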
* marks the source's active call; other numbers are inactive results; ? = inconclusive; . = not tested or not shown; [ ] = dose if it differs, or a comment. An excerpt weighted towards active compounds, which were near 0.63% of everything screened.

SMILES | Pin1 inh | gsp ag | TSHR antagonist | gsp antagonist | TCR activator
CC1=Nc2ccc(C)cc2/C1=C/c1c(N)n2c(S(=O)(=O)C(C)C)nsc2nc1=O | -14% | -19% | 3 | 40µM* | -1%
CCOC(=O)c1sc(SCC(=O)Nc2ccc(N(C)C)cc2)nc1N | ? | -1% | -21 | 28µM* | -1%
COCCCNC(=S)N1CCN(c2nc(-c3ccccc3)cs2)CC1 | -1% | ? | 2 | 32µM* | 2%
COC(=O)c1cccc(NC(=O)Nc2ccc(Cl)cc2)c1 | -3% | 3%[15.4 µM] | -6 | 2% | -3%
Cc1nc(N2CCN(C(=O)c3ccco3)CC2)c2c3c(sc2n1)CC(C)CC3 (centres undefined) | 14% | -5% | -15 | 14µM* | -2%
Cc1ccc(NC(=O)Cn2ncc3c([nH]c4ccccc43)c2=O)cc1Cl | 2% | ? | -70* | 1% | 2%
Cc1cccc2c(N=NC(=O)c3ccc(NS(=O)(=O)c4cccs4)cc3)c(O)[nH]c12 | . | -3% | -35 | 25µM* | 3%
O=[N+]([O-])c1ccc2nc(SCc3ccccc3Cl)sc2c1 | -3% | -12% | 34 | 25µM* | .
CCc1nc(N2CCN(C(=O)CCCl)CC2)c2c3c(sc2n1)CCCC3 | . | 1% | . | . | .
CCOC(=O)/C(C#N)=C/c1ccc(OC(=O)c2ccccn2)cc1 | 25% | 4% | 3 | 8% | 2%[46.1 µM]
COc1ccc2nc(SC)c(C#N)cc2c1 | 1% | 1%[15.4 µM] | -4 | 11% | 0%
CCc1ccc(CN(C)C(=O)c2cc(COc3cccc4cnccc34)on2)cc1 | 2% | -27% | -47 | 35µM* | 4%
Cc1ccc(-c2nnc(N3CCN(C(=O)c4cccs4)CC3)c3ccccc23)cc1 | -2% | -12% | 0 | 45µM* | -6%
Cc1ccc(S(=O)(=O)c2ccc([N+](=O)[O-])cn2)cc1 | 2% | -4%[15.4 µM] | -16 | -2% | -1%
O=C(Nc1scc(-c2ccc(Br)cc2)c1C(=O)O)c1ccccc1F | -14% | 12%[15.4 µM] | . | -23% | -6%
COc1ccc(-c2[nH]ncc2Oc2ccccc2OC)c(O)c1 | 0% | -12% | -14 | 13µM* | 1%
CC(=O)OCCN1c2ccccc2Sc2cnccc21 | . | -2% | . | . | .
Cc1nnc(SCc2nnc(-c3cccs3)o2)n1Cc1ccccc1 | -1% | 4%[15.4 µM] | 9 | 9% | .
CC(=O)Nc1ccc(N=C(C2=C(O)c3ccccc3C2=O)c2ccccc2)cc1 | 6% | -29% | -7 | 35µM* | -11%
COc1ccc(-c2nc3ccc(C)cn3c2NCc2ccccc2)cc1SC1CCCCC1 | 1% | . | -40 | 35µM* | -3%
CC1(C)Cc2c(sc3c2c2ncnn2c2nnc(SCC(=O)NCc4ccco4)n32)CO1 | 2% | ? | 15 | 5% | -1%
Cc1ccc(OCC(O)CNC(=O)c2ccccc2C(=O)O)cc1 (centres undefined) | ? | -43% | -15 | 5% | 2%
Cc1cc(N)ccc1S(C)(=O)=O | -4% | 5% | -11 | 0% | 2%[46.1 µM]
c1ccc(-c2nnc(N3CCN(c4ccccn4)CC3)c3ccccc23)cc1 | ? | -2% | -8 | -13% | -1%
CN(C)S(=O)(=O)c1ccc2nc(NC(=O)c3cccnc3)sc2c1 | 38% | 44% | . | -8% | -7%
SMILES | Pin1 inh | gsp ag | TSHR antagonist | gsp antagonist | TCR activator
CCOC(=O)c1c(NC(=O)C(C)OC(=O)C2=COCCO2)sc2c1CCCC2 (centres undefined) | 5% | -16% | 8 | 22µM* | -1%
Cc1ccc(S(=O)(=O)N2CCN(c3nc(C(C)C)c4c(c3C#N)CC(C)(C)OC4)CC2)cc1 | ? | 19% | -9 | -12% | 1%
Cc1ccccc1-n1nnnc1SC1CCOC1=O (centres undefined) | -1% | 17% | -88* | 16% | 1%
CCC(C(=O)NCCc1ccc(SC)cc1)n1nc(C)c2c(C)n(-c3ccc(C)cc3)nc2c1=O (centres undefined) | 1% | . | . | . | .
Cc1cccc(N2CCN(C(=O)C3CCN(c4ncnc5c4nc4n5CCCCC4)CC3)CC2)c1C | -2% | -5% | -28 | ? | 1%
CSc1ccc(S(=O)(=O)N(C)Cc2ccccc2)cc1 | -7% | -24% | -5 | 35µM* | -9%
Cc1ccc(-c2ccc([C@H]3[C@H]4C=CC[C@@H](C)[C@@H]4C(=O)N3Cc3ccccc3)c(F)c2)cc1 | -1% | . | -3 | 4% | 4%
CC(=O)N1CCc2cc(S(=O)(=O)CCC(=O)Nc3ccc(Cl)cc3F)ccc21 | -1% | -41% | -3 | 16% | -4%
COc1cc(C)c(Cl)cc1S(=O)(=O)NCC1CCCO1 (centres undefined) | 11% | -24% | 6 | 2% | -1%
CCn1c(SCC(=O)c2[nH]c(C)c(C(C)=O)c2C)nnc1-c1ccncc1 | 7% | -4% | -10 | -10% | -1%
COc1ccc(CCNC(=O)c2ccc(CS(=O)(=O)c3ccc(Cl)cc3)o2)cc1OC | 2% | -21% | -18 | 40µM* | -4%
CCc1ccc(NC(=O)Nc2ccc3c(c2)N(C)C(=O)CS3)cc1 | 15% | 17% | -6 | 35µM* | -2%
CCCn1c(SCC(=O)Nc2ccccc2C(=O)NC2CC2)n[nH]c1=O | -7% | 45µM* | 6 | 31% | 3%
COc1ccc(-n2nc(C(=O)NCC(=O)Nc3cc(OC)c(OC)c(OC)c3)c3ccccc3c2=O)cc1 | 3% | -6%[15.4 µM] | -1 | -24% | 4%
COc1ccc(CN2C(=O)c3cccnc3C2=O)cc1S(=O)(=O)NC(C)C | -6% | 22µM* | 1 | 20% | -2%
COc1ccccc1N(C)S(=O)(=O)c1ccc(C(=O)OCC(=O)Nc2ccccc2F)cc1 | -3% | -80% | 2 | ? | 11%
CCOC(=O)C1CCCN(C(=O)c2ccc3c(c2)N(C)C(=O)/C(=C/c2ccccc2Cl)S3)C1 (centres undefined) | 36% | -19% | -1 | 11µM* | -2%
Cc1cc(N2CCN(S(=O)(=O)c3ccc(Cl)cc3)CC2)c2ccccc2n1 | 2% | -4% | -28 | 50µM* | 8%
Fc1ccc2nc3[nH]c4ccccc4c3nc2c1 | 8% | 14% | 1 | 4% | -17%
Cc1cc(NS(=O)(=O)c2ccc(Nc3nc(-c4ccc(C)c(C)c4)cs3)cc2)no1 | -13% | -7% | -1 | 22µM* | 0%[46.1 µM]
C/C(=N\OC(=O)c1ccc(Br)cc1)c1ccccn1 | 2% | -25% | 7 | 7% | 1%[46.1 µM]
CCCOc1cccc(C2C(C(=O)c3cc4ccccc4o3)=C(O)C(=O)N2c2cc(C)on2)c1 (centres undefined) | -11% | ? | -8 | 5% | 4%
